# ± gives the standard deviation.
# Tested on: MILI (PIWIL2) piRISC loaded with L1MC piRNA (26 nt)
# Assay: pre-steady-state target cleavage rate (min^-1); guide: L1MC piRNA 5'p-UAACUAAAUACUAUGCAAGCUGUAGG; MIWI and MILI are mouse PIWI proteins and EfPiwi is from a freshwater sponge; tags in brackets are library labels; higher = faster piRNA-guided slicing of the target
# Conditions: auxiliary factor: 500 nM mouse GTSF1
# Summary of the method: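 Cleave-'n-Seq used a transcribed, DNA-blocked target RNA library at 0.1 nM and active affinity-purified piRISC with one synthetic guide at 1 nM, with or without 500 nM GTSF1 partner protein, in HEPES–potassium acetate buffer at 33 °C for 0–8 or 0–960 min. Uncleaved targets were sequenced and normalised to depth and to weakly complementary targets, and three trials were pooled with k3 capped at 0.0001 min^-1. The pre-steady-state cleavage rate was estimated by a burst-and-steady-state fit.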
row,Sequence,pre-steady-state target cleavage rate
1,UCCUGGAUGUGAUUGCAUAGUAUUUAGUUA,0.115 ± 0.015
2,UCCUGGAACAGCUUGCAUAGUAUUUAGUUUA,0.321 ± 0.018
3,UCCUCCUACAGCUUGCACAGUAUUUAGUUA,0.19 ± 0.017
4,UCCUCCUACAGCUUGCAUAGUACUUAGUUA,0.277 ± 0.018
5,UCCUGGAAGAGCUUGCAUUGUAUUUAGUUA,0.208 ± 0.011
6,UCCUCCUACAGCUUGCAUAGUAUUUAGUUA [g2:g26:cont:t1A],0.344 ± 0.02
7,UCCUGGUACAGCUUGCAUCGUAUUUAGUUA,0.0739 ± 0.014
8,UCCUCCUACAGCAUGCAUAGUAAUUAGUUA,0.251 ± 0.024
9,UCCUGGAUCAGCAAGCAUAGUAUUUAGUUA,0.231 ± 0.021
10,UCCUGGAACAGCUUGCAUAGUUUUUAGUUA,0.0586 ± 0.01
11,UCCUGGAUGAGCUUGCAUACUAUUUAGUUA,0.0499 ± 0.0093
12,UCCUGGCACAGCUUGCAUAGUAUUUAGUUA,0.289 ± 0.053
13,UCCUCCUACAGCUUGGAUAGUAUAUAGUUA,0.195 ± 0.022
14,UCCUGGAACAGGAAGCAUAGUAUUUAGUUA,0.199 ± 0.016
15,UCCUGGAACAGGCUUGCAUAGUAUUUAGUUA,0.219 ± 0.019
16,UCCUGGAUGUCCUAUGCAUAGUAUUUAGUUA,0.0987 ± 0.02
17,UCCUGGUACAGCUUGCCUAGUAUUUAGUUA,0.213 ± 0.019
18,UCCUGGUACAGCUUGCUUAGUAUUUAGUUA,0.219 ± 0.024
19,UCCUGGAACAGCUUGGUUAGUAUUUAGUUA,0.213 ± 0.02
20,UCCUGGUACAGCUUGCAUAGUAGUUAGUUA,0.2 ± 0.034

row,Sequence,pre-steady-state target cleavage rate
1,UCCUGCUAGAGCUUGCAUAGUAAUUAGUUA,0.19 ± 0.02
2,UCCUGGAUCAGCUUGCAUAGUAUUUAGUA,0.263 ± 0.019
3,UCCUGCUAGUCCUUGCAUAGUAUUUAGUUA,0.0977 ± 0.016
4,UCCUGGUUCAGCUUGCAUAGUUUUUAGUUA,0.0483 ± 0.013
5,UCCUGGUACAGCAAGCAUAGUAUUUAGUUA,0.232 ± 0.018
6,UCCUGGAUCUCGUUGCAUAGUAUUUAGUUA,0.198 ± 0.019
7,UCCUGGAUGAGCUUGCUUAGUAUUUAGUUA,0.17 ± 0.01
8,UCCUGGAUCAGCUUGCGUAGUAUUUAGUUA,0.192 ± 0.017
9,UCCUGGAUGUCGUUCGCAUAGUAUUUAGUUA,0.101 ± 0.013
10,UCCUGGAACAGCUUGCAUACUAUUUAGUUA,0.0842 ± 0.014
11,UCCUGGAUGUGCAAGCAUAGUAUUUAGUUA,0.055 ± 0.012
12,UCCUCCUUCAGCUUGGAUAGUAUUUAGUUA,0.242 ± 0.015
13,UCCUCGUACAGCUUGGAUAGUAUUUAGUUA,0.265 ± 0.012
14,UCCUCCUACAGCAUGCAAAGUAUUUAGUUA,0.161 ± 0.015
15,UCCUGGAUGUGCUUGCAUAGUAUUUAGUCA,0.117 ± 0.018
16,UCCUGGAACAGCUUGCAUAGUAUUAGUUA,0.199 ± 0.016
17,UCCUGCUACAGGAAGCAUAGUAUUUAGUAA,0.254 ± 0.024
18,UCCUGGAUGAGCUUGCAUAGUAUUUAGUGA,0.193 ± 0.025
19,UCCUGGAACAGCUAGCAUAGUAUUUAGUAA,0.275 ± 0.03
20,UCCUGGAUGAGCUUUGCAUAGUAUUUAGUUA,0.181 ± 0.013

# Same assay, conditions: auxiliary factor: none (no GTSF1)
row,Sequence,pre-steady-state target cleavage rate
1,UCCUGGAUGUGAUUGCAUAGUAUUUAGUUA,0.00851 ± 0.0026
2,UCCUGGAACAGCUUGCAUAGUAUUUAGUUUA,0.00981 ± 0.003
3,UCCUCCUACAGCUUGCACAGUAUUUAGUUA,0.00767 ± 0.0021
4,UCCUCCUACAGCUUGCAUAGUACUUAGUUA,0.00759 ± 0.002
5,UCCUGGAAGAGCUUGCAUUGUAUUUAGUUA,0.00838 ± 0.0031
6,UCCUCCUACAGCUUGCAUAGUAUUUAGUUA [g2:g26:cont:t1A],0.0103 ± 0.003
7,UCCUGGUACAGCUUGCAUCGUAUUUAGUUA,0.00985 ± 0.0037
8,UCCUCCUACAGCAUGCAUAGUAAUUAGUUA,0.00544 ± 0.0019
9,UCCUGGAUCAGCAAGCAUAGUAUUUAGUUA,0.00449 ± 0.0021
10,UCCUGGAACAGCUUGCAUAGUUUUUAGUUA,0.00493 ± 0.0022
11,UCCUGGAUGAGCUUGCAUACUAUUUAGUUA,0.00321 ± 0.0018
12,UCCUGGCACAGCUUGCAUAGUAUUUAGUUA,0.0117 ± 0.0049
13,UCCUCCUACAGCUUGGAUAGUAUAUAGUUA,0.0033 ± 0.0023
14,UCCUGGAACAGGAAGCAUAGUAUUUAGUUA,0.00491 ± 0.0024
15,UCCUGGAACAGGCUUGCAUAGUAUUUAGUUA,0.0094 ± 0.0029
16,UCCUGGAUGUCCUAUGCAUAGUAUUUAGUUA,0.00575 ± 0.0022
17,UCCUGGUACAGCUUGCCUAGUAUUUAGUUA,0.00843 ± 0.0026
18,UCCUGGUACAGCUUGCUUAGUAUUUAGUUA,0.00964 ± 0.0022
19,UCCUGGAACAGCUUGGUUAGUAUUUAGUUA,0.0126 ± 0.0037
20,UCCUGGUACAGCUUGCAUAGUAGUUAGUUA,0.00513 ± 0.0028

row,Sequence,pre-steady-state target cleavage rate
1,UCCUGCUAGAGCUUGCAUAGUAAUUAGUUA,0.00448 ± 0.0023
2,UCCUGGAUCAGCUUGCAUAGUAUUUAGUA,0.00426 ± 0.0027
3,UCCUGCUAGUCCUUGCAUAGUAUUUAGUUA,0.00689 ± 0.0019
4,UCCUGGUUCAGCUUGCAUAGUUUUUAGUUA,0.0081 ± 0.0027
5,UCCUGGUACAGCAAGCAUAGUAUUUAGUUA,0.00852 ± 0.0027
6,UCCUGGAUCUCGUUGCAUAGUAUUUAGUUA,0.00544 ± 0.0024
7,UCCUGGAUGAGCUUGCUUAGUAUUUAGUUA,0.00685 ± 0.0025
8,UCCUGGAUCAGCUUGCGUAGUAUUUAGUUA,0.0107 ± 0.0029
9,UCCUGGAUGUCGUUCGCAUAGUAUUUAGUUA,0.00567 ± 0.0028
10,UCCUGGAACAGCUUGCAUACUAUUUAGUUA,0.00298 ± 0.0025
11,UCCUGGAUGUGCAAGCAUAGUAUUUAGUUA,0.00481 ± 0.0026
12,UCCUCCUUCAGCUUGGAUAGUAUUUAGUUA,0.0086 ± 0.0023
13,UCCUCGUACAGCUUGGAUAGUAUUUAGUUA,0.00962 ± 0.0023
14,UCCUCCUACAGCAUGCAAAGUAUUUAGUUA,0.00732 ± 0.0021
15,UCCUGGAUGUGCUUGCAUAGUAUUUAGUCA,0.00487 ± 0.0035
16,UCCUGGAACAGCUUGCAUAGUAUUAGUUA,0.0037 ± 0.0023
17,UCCUGCUACAGGAAGCAUAGUAUUUAGUAA,0.00762 ± 0.0022
18,UCCUGGAUGAGCUUGCAUAGUAUUUAGUGA,0.00439 ± 0.003
19,UCCUGGAACAGCUAGCAUAGUAUUUAGUAA,0.00673 ± 0.0025
20,UCCUGGAUGAGCUUUGCAUAGUAUUUAGUUA,0.0103 ± 0.0021
